This passage reports growth results from PubChem BioAssay (NCI).

Test systems include NCI-H23 lung; NCI-H226 lung; NCI-H322M lung; HOP-62 NSCLC; NCI-H460 lung; HOP-92 NSCLC; A549/ATCC NSCLC; 786-0 renal; COLO 205 colon; NCI-H522 lung.
Common to all, as to assay: NCI-60 one-dose screen, 48 h (100 = growth as untreated, 0 = no growth, -100 = all killed)
Holding throughout (conditions): 10 µM unless noted

Values joined by “and” are separate entries in the source; they are usually repeats but may differ in a detail not shown here. Equal values may be shown once. Compounds without any hit were thinned out: in the full panel of roughly 83,000, 20% have a hit.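 For each line, cells grew in 96-well plates with the test compound present at a single concentration for 48 hours.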 A structure can be active in one record and inactive in another. Active and inactive are the calls of the source. Rule for the calls: active = growth percent below 10; inactive = the rest.

As for `O=[N+]([O-])c1ccc(Oc2ccccc2)cc1`, the growth was 95.7% (inactive) and 105% (inactive) in the assay with NCI-H23 lung; 103% (inactive) with NCI-H226 lung; 104% (inactive) and 111% (inactive) in the assay with NCI-H322M lung; 106% (inactive) and 95.9% (inactive) with HOP-62 NSCLC; 103% (inactive) and 102% (inactive) in the assay on NCI-H460 lung; 48.8% (inactive) and 77.1% (inactive) in the assay on HOP-92 NSCLC. In addition, the growth with A549/ATCC NSCLC is 104% (inactive) and 89.5% (inactive); in the assay with 786-0 renal, 103% (inactive) and 106% (inactive); with COLO 205 colon, 109% (inactive) and 110% (inactive).

Regarding `Cc1nn(-c2ccc(Cl)cc2)c2ncnc(N/N=C/c3ccccc3O)c12`, the growth is 37% (inactive) and 18.5% (inactive) with NCI-H23 lung; 52.8% (inactive) and 27.9% (inactive) in the assay on NCI-H226 lung; 33.3% (inactive) and 7.57% (active) in the assay with NCI-H322M lung; 7.93% (active) and 9.97% (active) in the assay on HOP-62 NSCLC; 5.04% (active) and 1.12% (active) in the assay on NCI-H460 lung; 44.1% (inactive) and 26.6% (inactive) in the assay with HOP-92 NSCLC. The growth in the assay with NCI-H522 lung is 23.3% (inactive); in the assay on A549/ATCC NSCLC, 9.46% (active) and 12.8% (inactive); in the assay with 786-0 renal it was 8.99% (active) and 6.59% (active); with COLO 205 colon, 18.7% (inactive) and 4.16% (active).

With `COC(=O)/C=C/c1cc(O)c2c(c1)C(C(=O)OC)C(c1ccc(O)c(O)c1)O2` (stereo not given), the growth with NCI-H23 lung was 30.8% (inactive) and 27.3% (inactive); in the assay with NCI-H226 lung, 57.1% (inactive) and 39.7% (inactive); with NCI-H322M lung, 72.7% (inactive) and 55.8% (inactive); with HOP-62 NSCLC it was 45.8% (inactive) and 37.5% (inactive); with NCI-H460 lung, 28% (inactive) and 17.7% (inactive); in the assay on HOP-92 NSCLC, 16.5% (inactive) and -0.331% (active). The growth in the assay on A549/ATCC NSCLC was 31.5% (inactive) and 20.3% (inactive); in the assay on 786-0 renal, 17% (inactive) and 15% (inactive); with COLO 205 colon, 58.5% (inactive) and 41% (inactive).

On to `NC(=S)NN=C1CCC(C2CCCCC2)CC1` (stereo not given), for which the growth in the assay on NCI-H23 lung is 103% (inactive) and 94.1% (inactive); in the assay with NCI-H226 lung it was 89.1% (inactive) and 73% (inactive); in the assay on NCI-H322M lung, 95.9% (inactive) and 88.2% (inactive); with HOP-62 NSCLC, 113% (inactive) and 111% (inactive); with NCI-H460 lung, 106% (inactive) and 108% (inactive); in the assay with HOP-92 NSCLC it was 95.7% (inactive) and 92.3% (inactive). For the same molecule, the growth was 52.2% (inactive) and 47.2% (inactive) in the assay with NCI-H522 lung; 94% (inactive) and 99.5% (inactive) in the assay with A549/ATCC NSCLC; 96.7% (inactive) and 91.9% (inactive) in the assay with 786-0 renal; 102% (inactive) and 95% (inactive) with COLO 205 colon.

Turning to `COc1ccc(-c2ncnc3c2ncn3C/C=C/CCl)cc1`, the growth with NCI-H23 lung is 63.6% (inactive) and 80.5% (inactive); in the assay with NCI-H226 lung, 89.4% (inactive) and 81.5% (inactive); in the assay with NCI-H322M lung, 100% (inactive) and 105% (inactive); in the assay on HOP-62 NSCLC it was 98.7% (inactive) and 95.9% (inactive); in the assay on NCI-H460 lung, 67.5% (inactive) and 97.1% (inactive); in the assay with HOP-92 NSCLC it was 37.9% (inactive) and 62.9% (inactive). Further, the growth in the assay with NCI-H522 lung was 48.5% (inactive) and 55.5% (inactive); with A549/ATCC NSCLC it was 81.2% (inactive) and 75% (inactive); in the assay on 786-0 renal, 70.2% (inactive) and 80% (inactive); in the assay on COLO 205 colon, 87.5% (inactive) and 94.1% (inactive).

For `O=C(N/N=C/c1cccc2ccccc12)C1CC1`, the growth in the assay on NCI-H23 lung is 104% (inactive) and 89.3% (inactive); in the assay with NCI-H226 lung, 104% (inactive) and 92.2% (inactive); in the assay on NCI-H322M lung, 98.1% (inactive) and 101% (inactive); in the assay on HOP-62 NSCLC it was 104% (inactive) and 116% (inactive); in the assay with NCI-H460 lung, 113% (inactive) and 104% (inactive); in the assay with HOP-92 NSCLC it was 97.8% (inactive) and 95.1% (inactive). Besides, the growth was 100% (inactive) and 89.2% (inactive) in the assay on A549/ATCC NSCLC; 99.9% (inactive) and 99% (inactive) in the assay on 786-0 renal; 112% (inactive) and 117% (inactive) with COLO 205 colon.

For `Cc1cc(C)c(N)c(Br)c1`, the growth in the assay on NCI-H23 lung was 101% (inactive) and 83.8% (inactive); with NCI-H226 lung, 106% (inactive); in the assay on NCI-H322M lung, 130% (inactive) and 105% (inactive); in the assay on HOP-62 NSCLC, 92.6% (inactive) and 165% (inactive); with HOP-92 NSCLC it was 82.2% (inactive); in the assay with A549/ATCC NSCLC, 104% (inactive) and 106% (inactive). Besides, the growth with 786-0 renal was 102% (inactive) and 93.6% (inactive); with COLO 205 colon, 102% (inactive) and 105% (inactive).

Turning to `CC(O)Cn1cnc2c1c(=O)n(C)c(=O)n2C` (stereo not given), the growth in the assay with NCI-H23 lung was 96.7% (inactive); in the assay on NCI-H226 lung it was 102% (inactive); in the assay with NCI-H322M lung, 96.6% (inactive); with HOP-62 NSCLC, 102% (inactive); in the assay on A549/ATCC NSCLC, 99.6% (inactive); in the assay with 786-0 renal, 102% (inactive).

For `CCOC(=O)Nc1nc2ccccc2[nH]1`, the growth is 102% (inactive) and 56.7% (inactive) in the assay with NCI-H23 lung; 104% (inactive) and 71.9% (inactive) in the assay on NCI-H226 lung; 107% (inactive) and 72.2% (inactive) in the assay on NCI-H322M lung; 106% (inactive) and 53.4% (inactive) in the assay on HOP-62 NSCLC; 104% (inactive) and 62.5% (inactive) in the assay with HOP-92 NSCLC; 95.6% (inactive) and 46.8% (inactive) in the assay with NCI-H522 lung. Further, the growth with A549/ATCC NSCLC is 102% (inactive) and 55.4% (inactive); in the assay with 786-0 renal, 98.5% (inactive) and 39% (inactive); in the assay with COLO 205 colon it was 119% (inactive) and 37.7% (inactive).
